Source: ChEMBL document CHEMBL3988442, “University of Dundee, Small-Polar-MMV Screening Library” (2021)

How the values were obtained:
[1] = molecular target: T1, Aspartate--tRNA(Asp/Asn) ligase (Mycobacterium tuberculosis (strain ATCC 25618 / H37Rv)) (UniProt P9WFW3); test: Assay for Asp RNA synthetase-1 from Mycobacterium tuberculosis; format: functional; parameters: scale not given: direction of the effect not stated beside the values; conditions: 30 µM; further: in the data most compounds retested in dose-response had high values
T1 sequence (whole entry): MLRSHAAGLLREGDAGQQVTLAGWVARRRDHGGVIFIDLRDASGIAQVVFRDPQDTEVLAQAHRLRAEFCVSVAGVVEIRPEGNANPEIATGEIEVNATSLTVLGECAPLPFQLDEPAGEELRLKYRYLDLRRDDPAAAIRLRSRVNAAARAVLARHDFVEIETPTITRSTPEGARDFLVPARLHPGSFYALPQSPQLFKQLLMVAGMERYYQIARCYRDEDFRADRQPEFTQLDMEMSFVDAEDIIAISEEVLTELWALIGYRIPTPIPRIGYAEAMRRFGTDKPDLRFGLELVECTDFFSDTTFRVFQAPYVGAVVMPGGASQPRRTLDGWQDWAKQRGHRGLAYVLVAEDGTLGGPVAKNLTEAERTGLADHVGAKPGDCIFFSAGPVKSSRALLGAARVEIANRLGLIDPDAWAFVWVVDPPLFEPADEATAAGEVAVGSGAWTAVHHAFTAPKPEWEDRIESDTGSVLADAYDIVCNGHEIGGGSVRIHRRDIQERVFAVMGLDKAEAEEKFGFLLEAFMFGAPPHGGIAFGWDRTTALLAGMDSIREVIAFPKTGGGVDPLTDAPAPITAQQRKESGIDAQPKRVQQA

[2] = molecular target: Shiga toxin 2 (Escherichia coli O157:H7) (UniProt P09385+P09386); test: E. coli 0.157:H7 Shiga Toxin SOP - stx2 screening assay; format: functional; parameters: scale not given: direction of the effect not stated beside the values; conditions: 30 µM

Structure (SMILES)	Percent Effect [1]	Percent Effect [2]
Cc1ccc(CNC(=O)Nc2nnc(C)s2)cn1	4.24%	-6.66%
CC(C)N(C)Cc1cn2c(n1)CN(Cc1ccsc1)CC2	1.89%	-40.8%
CS(=O)(=O)N1CC[C@H]2[C@H](C[C@@H](Cn3cncn3)N2CC2CC2)C1	10.1%	-8.81%
Cc1cc(C)n(CC2CCCN2C(=O)CCCNc2ncccn2)n1 (stereo unspecified)	-2.92%	26.1%
O=C(c1ccc[nH]1)N1CCn2cc(CN3CCCC3)nc2C1	-2.37%	0.78%
O=C(NCCc1cccc(F)c1)NCC(O)c1cccc(F)c1 (stereo unspecified)	-1.7%	32.2%
Cc1n[nH]c(C)c1C1COCCN1C(=O)c1cc(Cl)c[nH]1 (stereo unspecified)	2.63%	-24.9%
CN(C)C(=O)C1CN(Cc2ccccc2)CCN(S(C)(=O)=O)C1 (stereo unspecified)	-2.4%	-6.7%
Cc1cc(CN(C)C(=O)NCc2cccc(N3CCCC3=O)c2)no1	-2.4%	-15%
Clc1ccccc1C1(c2ccnc(-c3ncccn3)n2)CCNCC1	8.32%	-34.1%
CC(C)NC(=O)N1CCC2(C1)CN(c1ccsc1)C(=O)CN2C (stereo unspecified)	11.4%	-17.6%
CS(=O)(=O)N1CCOC2(CCCN(c3cnccn3)C2)C1 (stereo unspecified)	-5.91%	-3.98%
CCOc1ccc(NC(=O)c2cnc(N3CCCC3)nc2C)cc1	-4.56%	-10.5%
c1cnn(CC2CCCCN2Cc2cn3ccsc3n2)c1 (stereo unspecified)	1.03%	-12.1%
CC(C)C(=O)NC1CCN(Cc2cccc3c2OCCO3)CC1	-1.32%	5.01%
CC(=O)c1cc(CC(=O)NCc2ccc(F)cc2)cs1	1.48%	-11.3%
CCOc1ncccc1C(=O)N(C)Cc1ncc(C)c(OC)c1C	-0.375%	19.7%
CN(C)c1nc2c(c(N3CCC(O)CC3)n1)CN(CC1CCNC1)CC2 (stereo unspecified)	3.47%	-11.1%
CCn1cc(NC(=O)NCC(c2cccc(F)c2)N(C)C)cn1 (stereo unspecified)	-4.28%	21.4%
O=C(C1CCOCC1)N1C[C@@H]2[C@@H](C1)OCC(=O)N2Cc1ccncc1	-2.99%	-3.94%
CN(C)CCNC(=O)c1cnc2c(c1)nc(-c1ccccc1Cl)n2C	3.74%	5.62%
CCn1cc(N2Cc3nc(N)ncc3C2=O)cn1	-7.32%	-36.6%
CN1CC(=O)N(c2ccccc2)CC12CCN(Cc1nccs1)C2 (stereo unspecified)	4.78%	-21.2%
Cc1ccc(-c2ncc(C(=O)NCCNC(=O)C(C)C)s2)c(C)c1	2.19%	11.7%
COCCN1CCC2(CCCN(C(=O)c3cnoc3C)C2)C1=O (stereo unspecified)	0.137%	-23%

Structure (SMILES)	Percent Effect [1]	Percent Effect [2]
CN(C(=O)NCCCN1CCCC1)C1CCN(c2ccccc2)C1=O (stereo unspecified)	-0.189%	24.2%
O=C(NCc1ccco1)[C@@]12CCO[C@@H]1CCN(CCN1CCCC1)C2	1.05%	-24.8%
NC(=O)NCC(=O)N1C[C@H]2CC[C@@H]1CN(C1Cc3ccccc3C1)C2	6.33%	-7%
c1coc(CN2C[C@H](OCC3CCOCC3)[C@H]3COC[C@H]32)c1	1.73%	12.6%
CN(C)C(CNS(=O)(=O)c1ccc(F)cc1F)c1cccn1C (stereo unspecified)	0.719%	-2.1%
CS(=O)(=O)Cc1ccc(CNC(=O)c2cccnc2O)cc1	-6.68%	-14.2%
CC(=O)N1CC(=O)N(c2cnn(C)c2)CC12CCN(CC1CC1)C2 (stereo unspecified)	4.21%	-23.2%
COc1cc2nc3n(c(=O)c2cc1OC)CCN(C(C)=O)CC3	-0.551%	17%
Cc1cc(C)n(Cc2cccc(C(=O)NCCN3CCOCC3)c2)n1	5.71%	-69.3%
CCn1ncc2c1CCCC2NCc1cccc2c1OCCO2 (stereo unspecified)	-2.02%	-6.1%
O=C(c1cccc(F)c1)N1CCOC(c2nc(-c3ncccn3)no2)C1 (stereo unspecified)	-5.54%	3.39%
Cn1cccc1C(=O)N1CCc2ncnc(C3CC3)c2CC1	0.574%	-1.81%
Cc1noc(C(C)N2CCN(CCC(=O)N3CCCCC3)CC2)n1 (stereo unspecified)	-2.64%	7.71%
CN(Cc1ccccc1)CC(O)Cn1cnc2c(cnn2C)c1=O (stereo unspecified)	-0.522%	-8.29%
Cc1nc(CNC(=O)NCC(O)c2ccc(F)cc2F)cs1 (stereo unspecified)	-6.13%	-21.6%
CC(C)c1nnc2n1CCN(C(=O)CN1Cc3ccccc3C1=O)C2	-0.233%	-25.5%
Oc1cc(CCC2CCCCN2)cc(-c2ccncc2)c1 (stereo unspecified)	2.44%	-42.2%
COc1cccc2cc(CNCc3ccnc(N4CCOCC4)c3)oc12	-2.91%	26.8%
Cc1ccc([C@@H]2CN(C(=O)c3cccnn3)C[C@H]2NC(=O)C2CC2)cc1	-3.85%	29.5%
COC(=O)c1cc(C(=O)N2CCOCC2(C)C)n(-c2ccccc2)n1	-4.48%	13.3%
Cc1cccc(N2CC[C@@H]3CN(Cc4csc(C)n4)CCO[C@@H]3C2)n1	-1.08%	-42.6%
Cc1nc([C@@H]2C[C@@H]3CCN(C(=O)c4occc4C)C[C@H]3O2)no1	10.9%	-14.5%
O=C(CN(Cc1ccccc1)CC1CCOCC1)Nc1nccs1	2.07%	-19%
Cc1ncc(CNC(=O)N(C)C2CCN(c3ccccc3)C2=O)s1 (stereo unspecified)	-3.19%	24.6%
COc1cccc(S(=O)(=O)N2CCC(O)(CN(C)C)C2)c1 (stereo unspecified)	-0.221%	11.2%

Structure (SMILES)	Percent Effect [1]	Percent Effect [2]
OC(COc1ccccc1)CN1CCC(c2ccn[nH]2)CC1 (stereo unspecified)	-0.6%	-7.22%
CC(C)(C)n1cc(C(=O)N2CCN(Cc3ccsc3)CC2)cn1	-3.48%	30.7%
CC(C)(C)C(=O)NS(=O)(=O)c1ccc(C#N)cc1C(F)(F)F	0.681%	21.9%
Cc1ccc(C(=O)N2CCn3cc(CN4CCCCC4)nc3C2)o1	8.53%	-27.2%
CC(C)(C)c1nnc(CN2CCCC(c3cc(C(N)=O)[nH]n3)C2)o1 (stereo unspecified)	-0.781%	19.9%
Cc1ccc(S(=O)(=O)NC(=O)c2cccc3c2OCCO3)c(C)c1	-3.08%	-9.09%
Cc1ccc(NCc2cncc3c2CCN(C(=O)C2CC=CC2)C3)nn1	6.32%	-38%
CCC(=O)N1CCCC1c1nccnc1Nc1nc(C)cc(C)n1 (stereo unspecified)	4.25%	-28.8%
Cc1ccccc1CSCCn1nc2ccccn2c1=O	-1.33%	26.4%
CCn1c(C)nnc1CN(C)C1CCN(Cc2cnc(C)cn2)C1 (stereo unspecified)	2.78%	-19%
CC(=O)N1C[C@@H](c2ccsc2)[C@@H]2CN(Cc3ccccc3)CC[C@@H]21	2.13%	-20.6%
Cc1nn(C)c(C)c1CC(=O)N1CCCC(n2cccn2)C1 (stereo unspecified)	-4.75%	20.6%
CCCc1n[nH]c(C2CN(Cc3nnc(C4CC4)o3)CCO2)n1 (stereo unspecified)	-8.48%	-20.6%
COc1cccc(OC)c1C(=O)N1CCN(c2ccccc2F)CC1	1.49%	35.2%
CN(Cc1ncc(C(C)(C)C)o1)C1CCCN(c2cccnn2)C1 (stereo unspecified)	0.143%	-9.94%
Cc1cnc(N)c(C(=O)C2CCN(C(=O)c3ccccc3F)CC2)c1	-1.9%	-8.93%
Cc1nn(C)cc1C(=O)Nc1cccc(CN2CCC(CO)CC2)c1	3.06%	-101%
O=C1CC(c2ccc(C(=O)O)cc2)c2ncn(-c3ccccc3)c2N1 (stereo unspecified)	19.5%	-25.4%
N#Cc1ncn(CCC(=O)Nc2ccc(Cl)cc2F)n1	10.4%	-41%
COc1ccc(CN2C[C@@H](OCc3ccccn3)[C@H]3COC[C@H]32)cc1	3.47%	12.7%
Cc1ccccc1C1CCCN1C(=O)CN1CC2(CCNCC2)OC1=O (stereo unspecified)	3.25%	2.84%
O=C(Nc1ccccc1)c1nn(C2CCS(=O)(=O)C2)c2c1CCCC2 (stereo unspecified)	0.629%	4.6%
NC(=O)c1cc(C2CCCN(C(=O)CCc3cscn3)C2)n[nH]1 (stereo unspecified)	-4.07%	-14.1%
COCCNC(=O)NCCc1ccn(-c2ccccc2)n1	-4.41%	3.32%
CN(C)[C@@H]1CCN(c2ncccn2)[C@H]1Cc1ccccc1	-0.0594%	-1.36%

Structure (SMILES)	Percent Effect [1]	Percent Effect [2]
Cn1cc(CN2CC3(CCN(C(=O)c4cscn4)C3)C2)cn1	-5.56%	-18.3%
O=C([C@@H]1CC[C@@H]2[C@@H](CCN2Cc2cccc(F)c2)O1)N1CCCCO1	0.291%	-15%
Cc1ncc(-c2nc3cc(S(=O)(=O)N4CCCC4)ccc3n2C)cn1	6.27%	0.802%
COC(=O)CNC(=O)CSCc1nc(O)c2c(C)c(C)sc2n1	-0.261%	-18.2%
CCn1nc(C(=O)N2CCCC(n3cncn3)C2)ccc1=O (stereo unspecified)	-5.19%	18.8%
Cc1nc(C2CCCN2Cc2ncc(C(C)C)o2)no1 (stereo unspecified)	-2.92%	-16.6%
CC(Cn1cccn1)NC(=O)N1CCN(Cc2cccnc2)CC1 (stereo unspecified)	0.625%	-18.1%
Cc1nc(C(=O)N2CCCC(c3cccc(-n4ccnc4)n3)C2)co1 (stereo unspecified)	-0.67%	3.79%
CCN1CCN(S(=O)(=O)c2ncn(C)c2Cl)CC1	-2.51%	-7.16%
Cc1noc(C)c1CCC(=O)N1CCN(CCn2cccn2)CC1	-5.26%	-11.4%
O=c1ccc(-c2cccs2)nn1CN1CCCCCC1	-1.83%	-4.33%
Cc1cc(OCC(=O)NS(=O)(=O)c2c(C)noc2C)ccc1Cl	-2.01%	13.3%
O=C(NCC(O)CN1CCc2ccccc2C1)Nc1cccnc1 (stereo unspecified)	-0.98%	-22.8%
Cc1nc[nH]c1CN1C[C@@H]2CC[C@H](C1)N(C(=O)CCc1cnn(C)c1)C2	0.752%	5.79%
CCn1ccnc1CN1CCCN(C(=O)Cn2nc(C)cc2C)CC1	3.14%	8.68%
CCS(=O)(=O)N1CC[C@H](OC)[C@@H]1Cc1ccncc1	-2.52%	-2.84%
CCc1c(C(=O)NCC(=O)OCC2CC2)cnn1-c1ccc(C)cc1	-5.03%	-6.36%
CN(C(=O)c1cc(Cl)c[nH]1)C1CCN(c2ccccn2)CC1	-6.49%	1.72%
COc1cccc2ccn(CCC(=O)N3CCCC(C(=O)O)C3)c12 (stereo unspecified)	9.22%	-2.31%
O[C@H]1[C@H](n2cc(-c3ccccc3)nn2)c2ccccc2C12CCNCC2	6.77%	-10.9%
COc1c(CNC2CCCc3ccccc32)c(C(C)C)nn1C (stereo unspecified)	-0.233%	-10.1%
Cc1ccc(S(=O)(=O)N2CCC3(CC(C(=O)NCC4CC4)=NO3)C2)cc1 (stereo unspecified)	10.8%	14.7%
Cn1cc(CN2CCCN(C(=O)c3cn4ccccc4n3)CC2)cn1	1.48%	-25.9%
